rCAG binder: binds r(CAG) RNA repeats; inhibition, % at 3 µM; r(CAG) RNA repeat, TO-PRO-1 dye displacement fluorescence; actives 1.3% (n = 370,000);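 active = inhibition above the plate cutoff, the mean of all test compounds on that plate plus 3 SD, cut at about 35% in these data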;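 note: higher means more dye released from RNA so lower well fluorescence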
FAS-TE inh: blocks the thioesterase domain of human fatty acid synthase. P49327. recombinant FAS-TE, OMFH fluorogenic substrate, fluorescence endpoint. inhibition, % at 15 µM. actives 0.67% (n = 360,000). AID 602261;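 active = compounds whose normalised, plate-corrected inhibition of enzyme fluorescence in the single-dose primary screen is 50% or more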
NadD inh: inhibitors of Staphylococcus aureus NadD; inhibition, % at 20 µM; actives 0.78% (n = 360,000); purified NadD enzyme, colorimetric absorbance read-out; AID 602399; in the data active = inhibition above about 26%
NR3A LBD binder: modulators (binders) of human NR3A ligand-binding domain; NR3A LBD differential scanning fluorimetry, Tm shift; 0% = protein alone, 100% = glycine-bound protein; Tm shift relative to glycine control, % at 25 µM; actives 2.5% (n = 340,000);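 active = melting temperature shift of at least 10% of the positive control shift, at one fixed dose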
FAS-TE conf: confirmation of human fatty acid synthase thioesterase inhibitors; shares compounds with FAS-TE inh; recombinant FAS-TE, OMFH fluorogenic substrate, fluorescence; inhibition, % at 15 µM; actives 45% (n = 2,300); AID 624325;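 active = compounds inhibiting the enzyme by at least 50% at 15 µM in any one of the replicates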
Large screens that a line does not name were inactive (follow-up assays come after a bar, where shown). An excerpt weighted towards active compounds, which were near 4.3% of everything screened.

COc1ccc([C@@H]2[C@@H]3C(=O)N(C(C)(C)C)C(=O)[C@@H]3[C@]3(Cc4ccc(Cl)cc4)C(=O)N(c4ccc(Br)cc4)C(=O)N23)cc1	FAS-TE inh 88 | FAS-TE conf 55
Cc1cccc(C)c1OCC(O)Cn1c2ccccc2c2ccccc21 (stereo unspecified)	none
Cc1cc(C)cc(NC(=S)N=Nc2c(O)n(C)c3ccc(S(=O)(=O)N4CCOCC4)cc23)c1	FAS-TE inh 61 | FAS-TE conf inactive
C[C@H](CO)N1C[C@H](C)[C@H](CN(C)C(=O)Nc2ccc3c(c2)OCO3)OCc2cnnn2CCCC1=O	none (no result: FAS-TE inh, NadD inh, NR3A LBD binder)
CCCCC1C(=O)NN(c2ccccc2)C1=O (stereo unspecified)	none
Cc1cc(C)c2nc(SCc3ccc([N+](=O)[O-])cc3)nc(C)c2c1	none
CCOc1ccc(N2C(=O)CC(N(CCc3ccc(OC)cc3)C(=O)/C=C/C(=O)O)C2=O)cc1 (stereo unspecified)	none
CC(C)(C)c1ccc(C(=O)NCC(=O)OCc2ccc([N+](=O)[O-])cc2)cc1	FAS-TE inh 71 | FAS-TE conf 83
COc1cc(CC(=O)OCC(=O)Nc2ccc(Cl)c(S(=O)(=O)N(C)C)c2)cc(OC)c1OC	none
CCCCCN1CCCCC(NC(=O)c2ccc(F)cc2)C1=O (stereo unspecified)	none (no result: FAS-TE inh, NadD inh, NR3A LBD binder)
COC(=O)c1ccc(C2c3c(oc4ccc(Cl)cc4c3=O)C(=O)N2CCN2CCOCC2)cc1 (stereo unspecified)	FAS-TE inh 54 | FAS-TE conf 62
CCn1cc(C(=O)NCc2ccco2)c(=O)c2cc(S(=O)(=O)N3CCCCCC3)ccc21	FAS-TE inh 78 | FAS-TE conf 58
N#Cc1ccc(Sc2nc3ccccc3[nH]2)cc1C#N	FAS-TE inh 74 | FAS-TE conf 85
Cc1cccc(-n2cnc3c(sc4nc(N5CCOCC5)c5c(c43)CCCC5)c2=O)c1	FAS-TE inh 65.9 | FAS-TE conf inactive
CC(NC(=O)c1cc([N+](=O)[O-])cc([N+](=O)[O-])c1)c1ccc(-n2ccnc2)cc1 (stereo unspecified)	FAS-TE inh 58.8 | FAS-TE conf 71.8
O=c1[nH]c(=O)n(Cc2ccccc2)c2nc(-c3ccc(Oc4ccc(F)cc4)c([N+](=O)[O-])c3)n(CCO)c12	none
COc1ccc(-n2c(SCc3ccc([N+](=O)[O-])cc3)nnc2-c2ccc(C)cc2)cc1	FAS-TE inh 58 | FAS-TE conf inactive
COc1ccc(-n2nc(C(=O)NCC(=O)N3CCN(c4cccc(Cl)c4)CC3)c3ccccc3c2=O)c(OC)c1	FAS-TE inh 54.9 | FAS-TE conf inactive
COc1ccc(/C=N/Nc2nc3ccccc3o2)cc1O	none
CN1C(=O)C[C@@](C#N)(C(=O)NCc2ccccc2)[C@H]1c1ccccc1	none (no result: FAS-TE inh, NadD inh, NR3A LBD binder)
COc1ccc(C(=O)/C(C#N)=N/Nc2ccc([N+](=O)[O-])cc2)cc1	FAS-TE inh 59, NR3A LBD binder 17 | FAS-TE conf inactive
C[C@@]12C(=O)N(Cc3ccc(F)cc3)CC(=O)N1[C@H]1c3cc(Cl)ccc3OC[C@@H]1[C@@H]2c1ccccc1	FAS-TE inh 84.1 | FAS-TE conf inactive
O=C(Nc1ccc2c(c1)OCO2)OC1CCC12CCC(c1ccccc1)CC2 (stereo unspecified)	none (no result: FAS-TE inh, NadD inh, NR3A LBD binder)
O=C(CSc1nc2ccccc2c(=O)n1-c1ccc(F)cc1)Nc1ccc(Cl)c(S(=O)(=O)N2CCOCC2)c1	FAS-TE inh 78 | FAS-TE conf inactive
O=C(/C=C/c1cccc([N+](=O)[O-])c1)N1CCN(S(=O)(=O)c2cccs2)CC1	FAS-TE inh 77 | FAS-TE conf 83
COc1cccc(C(=O)Nc2nc(-c3ccncc3)cs2)c1	none
C=CCOC(=O)COc1ccc2c(C)c(CC)c(=O)oc2c1	FAS-TE inh 70 | FAS-TE conf 73
COc1ccc(N(C)S(=O)(=O)c2cccc(C(=O)N3CCN(S(=O)(=O)c4ccc(C)cc4)CC3)c2)cc1	FAS-TE inh 52 | FAS-TE conf inactive
Cc1cc(C)cc(NC(=O)Cn2nnc(C(=O)NCc3ccccc3Cl)c2N)c1	none
C#CCOCCOCCOCCNc1nc(N2CCN(C(=O)Cn3cc(CCCCN)nn3)CC2)nc(N2CCN(C(=O)Cn3cc(CC(C)O)nn3)CC2)n1 (stereo unspecified)	none
CC(C)(C)c1ccc(/C=N/NC(=S)NC2CCCCC2)cc1	FAS-TE inh 53 | FAS-TE conf 45
CC(=O)c1sc(N/N=C\c2cccc(Br)c2)nc1C	none
O=C(CSc1nc2ccccc2c(=O)n1-c1ccc(F)c(Cl)c1)Nc1cccc(S(=O)(=O)N2CCOCC2)c1	FAS-TE inh 78 | FAS-TE conf inactive
Cc1cccc(NC(=O)CNC(=O)COC(=O)c2ccc(C(C)(C)C)cc2)c1C	FAS-TE inh 64 | FAS-TE conf 51
O=C(COc1ccccc1)Nc1nc(-c2ccc(S(=O)(=O)N3CCOCC3)cc2)cs1	FAS-TE inh 85.5 | FAS-TE conf 57.9
CCS(=O)(=O)c1ncc(Cl)c(C(=O)Nc2ccccc2OC)n1	none
O=C1c2ccccc2C(=O)N1CCCCN(C(=O)c1cc([N+](=O)[O-])cc([N+](=O)[O-])c1)c1ccc(Cl)cc1	FAS-TE inh 54.0 | FAS-TE conf inactive
CCn1cnc2cc(NCc3ccc(OC)cc3)ccc21	none
CCc1cccc2c(C(C)c3ccccc3O)c[nH]c12 (stereo unspecified)	none (no result: FAS-TE inh, NadD inh, NR3A LBD binder)
S=C(Nc1ccc(Br)cc1)OC1CCC12CCC(c1ccccc1)CC2 (stereo unspecified)	none (no result: FAS-TE inh, NadD inh, NR3A LBD binder)
CC(C)c1ccc(NC2CCCN(C(=O)CN3C(=O)CSC3=O)C2)cc1 (stereo unspecified)	none
CCCCNS(=O)(=O)c1ccc2nc(SCC(N)=O)[nH]c2c1	none
CCc1ccc([C@H]2[C@@H]3C(=O)C[C@@H]4C(=O)N(C)C(=O)[C@@H]4[C@@H]3CN2S(=O)(=O)c2ccc(C)cc2)cc1	none (no result: NR3A LBD binder)
COC(=O)c1cc2c(c3c4cc(C)ccc4n(S(=O)(=O)c4ccc(OC)cc4)c13)C(=O)N(C)C2	none (no result: FAS-TE inh, NadD inh, NR3A LBD binder)
Cc1ccc(S(=O)(=O)N(C(=O)c2ccncc2)c2ccc(OC(=O)c3ccncc3)c3ccccc23)cc1	FAS-TE inh 57 | FAS-TE conf inactive
COc1ccc(-n2cc(C(=O)Nc3cc([N+](=O)[O-])ccc3OC)c3ccccc3c2=O)cc1	FAS-TE inh 55 | FAS-TE conf inactive
O=C(NNc1ccc([N+](=O)[O-])cc1[N+](=O)[O-])C1C2CCCCC21 (stereo unspecified)	FAS-TE inh 62 | FAS-TE conf inactive
O=C(COc1ccccc1)N/N=C/c1sc(=O)n(Cc2cccc(C(=O)O)c2)c1Cl	none
CCCCCCCCN1C(=O)[C@@H](CC(=O)N2CCN(C(=O)C3CC3)CC2)C[C@@]2(C(=O)OC)C1=C[C@H](C(C)C)O[C@@H]2C1CC1	none (no result: FAS-TE inh, NadD inh, NR3A LBD binder)
Cc1c(Cc2ccccc2)c(=O)oc2cc(OCC(=O)NCc3ccccn3)ccc12	none
COc1ccc2ccccc2c1/C=N/NC(=O)c1nnn(-c2nonc2N)c1CN(C)C	none
COc1ccc2c(c1)OC[C@H]1[C@H]2N2C(=O)CN(Cc3ccc(C)cc3)C(=O)[C@@]2(C)[C@H]1c1ccccc1	FAS-TE inh 62.2 | FAS-TE conf inactive
COc1ccccc1NC(=O)c1nc(S(=O)(=O)Cc2ccccc2)ncc1Cl	FAS-TE inh 54.7 | FAS-TE conf inactive

Bioassay records from PubChem.
